From PubChem
A selection: hits, their analogues and other compounds. The true share with any hit is near 2.2%.
aSyn 5UTR inh – 5' untranslated region of α-synuclein, MLPCN primary screen | alpha-synuclein 5'UTR reporter, inhibitor activity | inhibition, % (tested at 7.5 µM) | actives 0.82% (n = 300,000); in the data active = inhibition above about 60%;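 note: H4 neuroglioblastoma cells stably carrying SNCA 5'UTR luciferase fusion; 0% = DMSO wells and 100% = positive control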
BaF3 tox – parental Ba/F3 viability inhibition as JAK2V617F counter-screen; CellTiter-Glo ATP luminescence; actives 1.1% (n = 220,000); inhibition, % at 5.6 µM;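 active = inhibition above a per-campaign cutoff, the mean inhibition of all tested compounds plus 3 SD, cut at about 27% in these data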;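 note: 0% = DMSO wells and 100% = JAK Inhibitor I control wells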
IEC-6 tox-1 – counter-screen for KLF5 inhibitors: cytotoxicity in IEC-6 cells; IEC-6 cytotoxicity, luminescence viability; inhibition, % at 5 µM; actives 0.78% (n = 290,000); AID 1825;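 note: 0% = plate median of test compound wells and 100% = cytotoxic reference compound wells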
APP transl inh – APP translation inhibition | SH-SY5Y APP 5'UTR-luciferase reporter, luminescence | inhibition, % at 2 µM | actives 0.82% (n = 190,000) | AID 1285;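 active = inhibition above a set limit, derived from the sample mean plus 3 SD, cut at about 45% in these data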
Ba/F3 V617F tox – loss of viability in JAK2V617F-driven Ba/F3 cells | Ba/F3 EpoR-JAK2V617F viability, ATP luminescence | inhibition, % at 5.6 µM | actives 1.1% (n = 220,000) | AID 1446;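 active = inhibition above the campaign mean plus 3 SD over all tested compounds, cut at about 24% in these data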;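 note: cytokine-independent growth of Ba/F3 cells driven by EpoR plus mutant JAK2; 0% = DMSO-treated cells and 100% = JAK inhibitor I control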
KLF5 inh – inhibitors of KLF5 expression | DLD-1 KLF5 promoter-luciferase reporter, luminescence | inhibition, % at 5 µM | actives 0.23% (n = 290,000);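 active = inhibition above a per-plate limit of that plate's mean compound inhibition plus 3 SD, cut at about 60% in these data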;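 note: 0% = DMSO wells and 100% = LY294002 at 200 µM; higher means less KLF5 promoter-driven luciferase light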
KLF5 inh confirm – confirmation of KLF5 inhibitors | shares compounds with KLF5 inh | DLD-1 KLF5 promoter firefly luciferase reporter, luminescence | inhibition, % at 4 µM | actives 79% (n = 610) | AID 1834;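 active = inhibition above a set limit taken from the earlier primary screen, cut at about 63% in these data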;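 note: 0% = DMSO wells and 100% = LY294002 at 200 µM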
IEC-6 tox-2 – kills rat IEC-6 cells in KLF5 counter-screen; inhibition, % at 4 µM; shares compounds with KLF5 inh; IEC-6 rat intestinal cells, viability luminescence; actives 56% (n = 610); AID 1905; in the data active = inhibition above about 23%;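 note: cells exposed to compounds for 48 hours before viability read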
IEC-6 tox confirm – confirmation of cytotoxic compounds in rat IEC-6 intestinal epithelial cells | inhibition, % at 5 µM | IEC-6 rat intestinal epithelial viability, luminescence | shares compounds with IEC-6 tox-1 | actives 63% (n = 1,900);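 note: 0% = vehicle and 100% = reference cytotoxic drug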
Active calls of the source: *; / = no result shown. Cut-off read from the data, not from the text of the source, unless noted: active = inhibition above about 22%; inactive = the rest.

SMILES	aSyn 5UTR inh	BaF3 tox	IEC-6 tox-1	APP transl inh	Ba/F3 V617F tox	KLF5 inh	KLF5 inh confirm	IEC-6 tox-2	IEC-6 tox confirm
CCC(C)C(=O)N[C@@H](c1ccccc1)[C@@H](O)C(=O)O[C@H]1C[C@@]2(O)[C@@H](OC(=O)c3ccccc3)C3[C@](C)(C(=O)[C@H](OC(C)=O)C(=C1C)C2(C)C)[C@@H](O)C[C@H]1OC[C@@]31OC(C)=O (stereo partly drawn)	103*	/	92*	/	/	56	/	/	81*
CC(=O)OC(C)(C)/C=C/C(=O)C(C)(O)C1[C@H](O)C[C@@]2(C)C3CC=C4C(CC[C@@H](O)C4(C)C)[C@]3(CO)C(=O)C[C@]12C (stereo partly drawn)	86*	/	99*	/	/	90*	93*	96*	97*
CCN1/C(=C\C=C\C2=[N+](CC)c3ccccc3C2(C)C)C(C)(C)c2ccccc21	104*	93*	64*	93*	99*	84*	104*	64*	70*
Cc1cccc(-n2c(O)c(/C=C3/C(c4ccccc4)=Nc4ccccc43)c(=O)[nH]c2=O)c1	-174	74*	70*	/	82*	23	/	/	58*
COC(=O)C[C@]1(C(=O)OC)CN(C#N)N(c2ccc(Cl)cc2)C12c1ccccc1-c1ccccc12	96*	97*	101*	96*	98*	37	/	/	93*
CCC(=O)N1CC(=O)Nc2ccc(F)cc2C1c1ccc(F)cc1 (stereo not drawn)	-30	/	-1	/	/	-37	/	/	/
O=C1CN=C(c2ccc[nH]2)c2cc(Cl)ccc2N1	11	37*	31*	/	54*	4	/	/	22
C=C1[C@@H](OC(C)=O)[C@]23C[C@@H]1[C@@H](OC(C)=O)CC2[C@]12C4C[C@H]3[C@H]1N(CC)C[C@]4(C)CC[C@@H]2O (stereo partly drawn)	-1	/	/	/	/	/	/	/	/
COc1cc2c(cc1OC)[C@@H]1C(=O)c3ccc4c(c3O[C@@H]1CO2)C[C@H](C(C)C)O4	21	65*	35*	/	71*	28	/	/	25*
CC/C(=C\C=C\[C@@H]1C=C[C@@H]2CCC[C@H]2[C@@H]1C(=O)c1ccc[nH]1)[C@@H]1O[C@@H]([C@@H](C)C(=O)O)CC[C@@H]1C	45	31*	39*	-2	55*	12	/	/	33*
CCOCN(C(=O)CCl)c1c(C)cccc1CC	-43	/	/	/	/	/	/	/	/
c1ccc2c3c([nH]c2c1)C1(CCNCC1)NCC3	6	3	2	/	0	-10	/	/	/
O=C(c1cn(Cc2ccccc2)c2ccccc12)N1CCCCC1	4	8	-8	-3	2	7	/	/	/
O=C(c1ccc(Cl)cc1)C1CCCN(Cc2ccc3ncccc3c2)C1 (stereo not drawn)	2	8	2	15	3	-23	/	/	/
CC(=O)O[C@@]12CO[C@@H]1C[C@H](OC1OCC(O)C(O)C1O)[C@@]1(C)C(=O)[C@H](O)C3=C(C)[C@@H](OC(=O)[C@H](O)[C@@H](NC(=O)c4ccccc4)c4ccccc4)C[C@@](O)([C@@H](OC(=O)c4ccccc4)C12)C3(C)C (stereo partly drawn)	-11	/	57*	/	/	16	/	/	46*
CN(C)c1ccc(/C=C/c2cc[n+](C)c3ccccc23)cc1	/	82*	28*	-5	101*	32	/	/	21
FC(F)(F)Oc1ccc(NC2=NCCCS2)cc1	-50	/	3	/	/	-37	/	/	/
O=c1c2ccccc2nc(CSc2ncnc3nc[nH]c23)n1-c1ccccc1Cl	19	17	5	5	11	-16	/	/	/
CC1C(OC(=O)CCC(=O)NC(C)(C)CO)O[C@H]2OC3(C)CC[C@H]4[C@H](C)CCC1C24OO3 (stereo partly drawn)	4	/	33*	/	/	82*	85*	23*	11
O=C(Cn1cnc2ccccc2c1=O)NCCC(=O)N1CCC2(CC1)OCCO2	-19	6	-4	0	-3	-29	/	/	/
Cc1ccnc(-n2c(C)nc3ccccc3c2=O)c1	-16	7	8	-35	2	-37	/	/	/
